From PubChem BioAssay
Only some compounds are listed: those with a hit (about 1.8% of all), similar ones and a draw of the others.
MRP resist rev: MRP-mediated drug resistance reversal; H69AR cells + 2 uM doxorubicin, CellTiter-Glo, 72 h; differential viability (reversal), % at 10 µM; 85,000 tested, 0.04% active; AID 602;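 active means viability drop by adding the cancer drug above about 55%, with treated viability meeting a 40% cutoff, limit read from the data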;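 further: viability without doxorubicin minus viability with 2 µM doxorubicin for each compound; larger differential means the compound sensitizes cells more to doxorubicin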
S1P2 agonist: agonists of human S1P2 receptor; activation, % at 4.5 µM; O95136; S1P2-expressing cell line, agonist reporter read-out; 97,000 tested, 0.46% active; in the data active means activation above about 16%;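 further: 0% = vehicle low control and 100% = maximal reference agonist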
GALR2 ag: GALR2 (human) receptor agonism | O43603 | AID 803 | activation, % (concentration not given with the values) | 140,000 tested, 0.48% active | GALR2-expressing cells, agonist activation read-out; in the data active means activation above about 5%, passing the limit was not always enough;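 further: 0% = vehicle buffer wells and 100% = reference agonist at full effect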
Target sequence (O43603 whole entry, looked up): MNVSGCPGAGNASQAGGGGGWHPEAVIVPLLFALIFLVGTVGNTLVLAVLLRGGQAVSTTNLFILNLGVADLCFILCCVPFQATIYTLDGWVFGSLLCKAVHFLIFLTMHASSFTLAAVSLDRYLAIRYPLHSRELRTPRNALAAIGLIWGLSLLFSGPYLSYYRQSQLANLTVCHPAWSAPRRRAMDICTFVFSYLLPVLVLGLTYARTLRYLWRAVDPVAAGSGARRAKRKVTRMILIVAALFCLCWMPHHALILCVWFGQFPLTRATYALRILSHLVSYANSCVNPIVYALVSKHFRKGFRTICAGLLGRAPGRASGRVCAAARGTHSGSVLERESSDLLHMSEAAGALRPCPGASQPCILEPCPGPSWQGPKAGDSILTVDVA
S1P2 antag: S1P2 (human) receptor antagonism; cell-based S1P2 antagonist assay, inhibition at 5 uM; inhibition, % at 5 µM; 97,000 tested, 0.21% active; AID 736; in the data active means inhibition above about 45%;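 further: CRE beta-lactamase reporter cells expressing human S1P2 stimulated with S1P; 0% = agonist at EC80 alone and 100% = agonist plus reference antagonist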
GALR2 blocker: blocks the human galanin receptor 2; O43603; GALR2-expressing cells, antagonist mode; inhibition, % at 4 µM; 140,000 tested, 0.39% active; AID 828; in the data active means inhibition above about 27%;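 further: cells stimulated with galanin 1-16 at roughly its EC80; 0% = agonist challenge control and 100% = basal control without agonist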
MRP1 act: activates MRP-1; H69AR cells + doxorubicin, viability rescue, CellTiter-Glo; viability increase, % at 10 µM; 140,000 tested, 0.61% active; AID 799;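 active means viability gain under doxorubicin at or above a set limit, the compound median plus 3 SD, cut at about 4.7% in these data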;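 further: MRP-1 overexpressing cells given doxorubicin 25 µM after compound pretreatment; 18-22 h compound pretreatment then 72 h with doxorubicin before readout; 0% = doxorubicin-only wells and 100% = vehicle-treated cells without doxorubicin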
An asterisk follows results filed as active; / = not tested or not shown.

SMILES	MRP resist rev	S1P2 agonist	GALR2 ag	S1P2 antag	GALR2 blocker	MRP1 act
Cn1ncc2c(NNC(=O)Cc3ccccc3)ncnc21	/	/	-0.6	/	-2.2	-0.2
CN(CC(=O)NCCc1ccc(Cl)cc1)S(=O)(=O)c1ccc2c(c1)c(=O)n(C)c(=O)n2C	4.1	-6.8	-2.1	19.3	1.5	6.1*
COc1cc(/C=C/C(=O)NC(C)C)ccc1OCc1ccccc1	/	/	7.5*	/	3.5	-0.5
C=CCn1c2ccccc2c2nnc(SCN3C(=O)c4ccccc4C3=O)nc21	/	20.5*	0.2	-21.1	-20.9	-3.5
CCCCCCC1CC(CSc2ncn[nH]2)OC1=O (stereo not drawn)	1.0	-5.3	-1.2	9.1	0.8	7.2*
O=C(Cn1ncc2c(=O)oc3ccccc3c21)N1CCN(C(=O)c2ccco2)CC1	/	-1.7	-1.2	-0.4	7.4	-2.7
CCOC(=O)c1cnc(Nc2nc3ccccc3o2)nc1C	2.6	-4.2	-0.8	-20.4	0.3	-2.0
Cc1ccc(S(=O)(=O)Nc2ccc3nc(C)sc3c2)cc1	5.9	-3.3	-0.5	6.2	15.0	-2.6
COc1ccc(C(=O)NCc2ccc(-c3nc4ccccc4s3)cc2)cc1	/	-2.1	-2.1	-0.2	-1.3	7.5*
COc1cccc(/C=N/NC(=O)c2nc(-c3ccccc3)cc(-c3ccccc3)n2)c1	/	-3.7	-0.9	46.8*	-4.3	-4.5
COc1ccccc1NC(=O)Nc1nnc(-c2ccco2)s1	/	-1.3	-0.9	7.2	-4.8	-1.8
Cc1cc(O)c(C2=Nc3ccccc3SC(c3ccc(Cl)cc3)C2)c(=O)o1 (stereo not drawn)	/	/	-0.8	/	-4.5	-4.6
Cc1nn(-c2ccccc2)c(Cl)c1CN(C(=O)CCl)c1cccc2ccccc12	/	/	0.0	/	7.7	-5.3
Cc1cccc(C)c1OCc1nnc(SCC(=O)Nc2nccs2)n1-c1ccccc1	-16.7	-0.1	6.5*	8.2	-6.8	-1.4
CCOc1ccc2c(C)cc(=O)oc2c1OCC	17.0	-2.1	-1.4	16.5	1.4	-1.2
O=S(=O)(c1cccc2cccnc12)N1CCN(c2ccccc2)CC1	10.7	-1.8	-2.6	3.6	1.3	-0.9
N#Cc1c(-c2ccco2)nc(SCC(=O)Nc2ccc(S(N)(=O)=O)cc2)[nH]c1=O	/	-2.3	-3.9	-4.6	4.1	2.9
O=C(CCCn1c(=S)[nH]c2cc3c(cc2c1=O)OCO3)N1CCN(c2ccc(F)cc2)CC1	2.1	-3.3	-0.8	1.8	-7.3	0.9
CCC(Sc1nccn1C)C(=O)Nc1nnc(C)s1 (stereo not drawn)	1.3	-6.7	-3.1	-13.6	5.4	7.3*
Cc1noc(C)c1S(=O)(=O)N1CCC(C(=O)N(C)Cc2ccccc2)CC1	2.7	-4.7	-1.5	4.2	-10.7	-2.8
Cc1ccc(-c2cc(-c3ccccc3)no2)c(O)c1	/	/	-1.0	/	-6.0	5.3*
CCCC(=O)Nc1ccc2c(c1)c1ccccc1n2CC	/	/	-1.3	/	-0.9	1.0
CCOc1ccc(OCCSc2nnnn2-c2ccccc2)cc1	10.6	-7.0	-1.3	-7.5	9.2	2.2
Fc1cccc(C2NC(=S)NC3=C2N2CCC3CC2)c1 (stereo not drawn)	-9.5	-3.6	-1.9	-3.9	0.7	-2.2
COc1cc(-c2nc(S(=O)(=O)c3ccc(C)cc3)c(N3CCOCC3)o2)cc(OC)c1OC	/	18.0*	-0.9	-55.1	-4.1	-1.7
SMILES	MRP resist rev	S1P2 agonist	GALR2 ag	S1P2 antag	GALR2 blocker	MRP1 act
Cc1ccc(C)c(Cn2nnc3c(=O)[nH]c(C4CCCN(C(=O)C5CCC5)C4)nc32)c1 (stereo not drawn)	14.2	-2.7	-0.2	-7.2	3.0	-2.1
COc1ccccc1NC(=O)c1cc2ccc(O)cc2o/c1=N\O	-15.4	-2.2	0.6	-1.5	0.3	-2.3
Cc1ccc(C(=O)COc2ccccc2-c2ccccc2)cc1C	/	/	-2.0	/	2.1	5.0*
Cc1cc(C)c2sc(NNC(=O)c3ccc(S(=O)(=O)N4CCc5ccccc5C4)cc3)nc2c1	/	/	7.7*	/	-1.4	-4.3
COc1ccc(-n2nc(C(=O)c3cccs3)cc(-c3nc4ccccc4[nH]3)c2=N)cc1	1.0	22.3*	-1.4	-44.8	6.6	-8.3
COc1ccc(C(c2c[nH]c3ccccc23)c2c[nH]c3ccccc23)cc1O	4.3	88.7*	-1.2	5.1	-5.9	-1.4
Cc1nc(SCC(=O)Nc2ccccc2)c2oc3ccccc3c2n1	-2.4	16.6*	-2.6	-32.2	2.4	-0.3
